KCNQ2 inh – KCNQ2 (rat) channel inhibition. O88943. CHO-K1 KCNQ2, FluxOR thallium flux, 20 min; hits give low values. B-score at 10 µM. actives 1.1% (n = 310,000). AID 2156;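 active means fluorescence ratio B-score at most minus 3 library SDs, with starting brightness B-score within 2 library SDs, cut at about -5.5 in these data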
KCNQ2 enhance – enhances the rat KCNQ2 potassium channel. CHO-K1 KCNQ2, FluxOR thallium flux fluorescence; hits give high values. B-score at 10 µM. actives 0.54% (n = 310,000). AID 2239;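 active means fluorescence ratio B-score at least 3 SD of library B-scores, with initial fluorescence B-score within 3 of them, cut at about 5.3 in these data; same plate scores as AID 2156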;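 further: B-score of peak minus minimum over baseline fluorescence ratio after K+ and Tl+ stimulus; positive B-score means potentiation of KCNQ2 with more thallium influx and brighter signal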
Kir21 confirm – confirmation of mouse Kir2.1 potassium channel inhibitors; shares compounds with KCNQ2 enhance; Kir2.1-expressing cells, FluxOR thallium flux fluorescence; hits give low values; Tl flux remaining, % of negative control (hits give low values), % at 10 µM; actives 41% (n = 2,300); AID 2032;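 active means Primary-screen hit whose thallium flux fell at least 3 control SD below untreated wells in both duplicates, with normal baseline fluorescence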;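 further: 0% = blank wells without stimulus and 100% = stimulated no-compound controls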
HEK293 Tl flux – alters thallium flux in parental HEK293 cells, Kir2.1 counter-screen; shares compounds with KCNQ2 enhance; FluxOR thallium flux fluorescence; 0% = unstimulated blank wells; FluxOR signal as % of negative control (100 = no effect), % at 10 µM; actives 19% (n = 2,300);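 active means dye signal at least 3 control SD above or below untreated wells in both duplicates, raw fluorescence within 3, either direction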;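 further: percent is based on the flux ratio of peak minus minimum fluorescence over baseline F0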
CHO-K1 Tl ctr – parental CHO-K1 activity in KCNQ2 potentiator counter-screen; parental CHO-K1 cells, FluxOR thallium flux fluorescence; zero = vehicle mean+3SD, 100% = vehicle-minus-blank window; actives 43% (n = 1,200); shares compounds with KCNQ2 enhance; activity increase over 3SD of controls, % at 10 µM;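 active means signal rise of at least 3 SD above the untreated control mean, in both duplicate wells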;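 further: counter screen of KCNQ2 potentiator hits so any rise reflects channel-independent effects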
KCNQ1 pot spec – tests whether KCNQ2 potentiators also act on human KCNQ1 | actives 28% (n = 1,200) | AID 2283 | shares compounds with KCNQ2 enhance | activation over 3SD threshold, % at 10 µM | CHO KCNQ1 stable, FluxOR thallium flux fluorescence; beyond 3SD, as % of vehicle-control signal;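 active means fluorescence ratio rise of at least 3 SD of vehicle wells above their mean, in both replicate wells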;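 further: 0% = vehicle mean plus 3 SD and 100% = vehicle minus unstimulated blank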
KCNQ2 pot confirm – confirmation of rat KCNQ2 potassium channel potentiators; shares compounds with KCNQ2 enhance; AID 2287; CHO-KCNQ2 cells, FluxOR thallium flux fluorescence; potentiation, less the hit threshold, % at 10 µM; actives 68% (n = 1,200);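 active means fluorescence ratio rising 3 SD or more over the vehicle control mean in both replicates, plus primary screen hit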;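 further: peak minus minimum thallium fluorescence divided by baseline after K/Tl stimulus; 0% = vehicle mean plus 3 SD and 100% = vehicle minus unstimulated blank difference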
Kir2-1 sel – selectivity of KCNQ2 potentiators: effect on mouse Kir2.1; shares compounds with KCNQ2 enhance; HEK293 Kir2.1, FluxOR thallium flux fluorescence; activity over 3SD threshold, % at 10 µM; actives 2% (n = 1,200); AID 2345;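 active means fluorescence ratio rise of at least 3 SD above the vehicle-control mean, seen in both replicates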;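 further: 0% = vehicle mean plus 3 SD and 100% = vehicle minus no-stimulus blank window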
KCNQ2 W236L pot – KCNQ2 potentiators acting on retigabine-insensitive rat KCNQ2 W236L mutant; actives 10% (n = 940); CHO KCNQ2-W236L, automated patch clamp current; current increase over 3SD of negative controls (%), hits give high values, % at 25 µM; shares compounds with KCNQ2 enhance;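 active means current increase at least 3 SD of the untreated controls above them in both duplicate recordings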
* = called active by the depositor; i = inactive; nt = not tested or not shown. Only some compounds are listed: those with a hit (about 1.6% of all), similar ones and a draw of the others.

SMILES	KCNQ2 inh	KCNQ2 enhance	Kir21 confirm	HEK293 Tl flux	others
COc1ccc(C2(O)CN(c3ccccc3)C3=[N+]2CCS3)cc1OC (stereo not given)	i	nt	nt	nt
O=S(=O)(c1ccc(F)cc1)N1CCCc2ccccc21	i	nt	71%*	i
COc1cc(SC)ccc1C(=O)N(Cc1ccccc1)c1ccccn1	i	nt	nt	nt
COc1ccc(Nc2nc(N3CCCC3)c3ccccc3n2)cc1	i	0.61	21%*	i
Cc1cccc(NC(=O)c2cccc(S(=O)(=O)NCc3ccccc3)c2)n1	i	nt	nt	nt
CCOc1ccc2oc(C(=O)NC3CCN(Cc4ccccc4)CC3)c(C)c2c1	i	0.55	nt	nt
CCNC(=O)CSc1nnc(-c2cccc(S(=O)(=O)N(CC)CC)c2)n1CCc1ccccc1	i	nt	nt	nt
COc1ccc(C2C(C#N)=C3NC(=O)c4c(sc5c4CCCCC5)N3C3=C2C(=O)CC(C)(C)C3)cc1 (stereo not given)	i	13*	i	i	CHO-K1 Tl ctr=70*;KCNQ1 pot spec=-4;KCNQ2 pot confirm=15*;Kir2-1 sel=-23;KCNQ2 W236L pot=i
COc1ccc(N2CC(C(=O)N3CCN(C(=O)c4ccco4)CC3)CC2=O)cc1 (stereo not given)	i	1.4	nt	nt
CC(C)c1nnc(SCC(=O)NCCC2=CCCCC2)n1N	i	5.9*	i	i	CHO-K1 Tl ctr=-17;KCNQ1 pot spec=2.2*;KCNQ2 pot confirm=24*;Kir2-1 sel=-21;KCNQ2 W236L pot=2.6%*
CC(=O)c1ccc(OCCNS(=O)(=O)c2ccc(-n3cnnn3)cc2)cc1	i	nt	nt	nt
C/C=C\C(=O)Nc1cccc(C2=NOC3(C2)C[C@H](C(N)=O)N(C(=O)Cc2ccc([N+](=O)[O-])cc2)C3)c1 (stereo not given in full)	i	0.06	nt	nt
CN(c1ccccc1C(=O)Nc1cccc([N+](=O)[O-])c1)S(=O)(=O)c1ccccc1	i	nt	nt	nt
CCOC(=O)N1CCC(C(=O)NNC(=O)c2ccc(Cl)cc2Cl)CC1	i	0.08	nt	nt
COC(=O)c1ccc(NC(=O)CCN2C(=O)CSC2=O)cc1	i	nt	nt	nt
COc1cccc(N2CCN(C(=O)C3CCCN(c4ncnc5c4nc4n5CCCCC4)C3)CC2)c1 (stereo not given)	i	nt	nt	nt
Cc1cccc(C)c1NC(=O)/C(=C/c1ccco1)c1ccccc1	i	nt	nt	nt
CCN(CC(=O)NCc1ccc(F)cc1)C(=O)c1ccc(COc2ccccc2)cc1	i	nt	nt	nt
Cc1cc(C)c(NC(=O)CC(=O)c2ccccc2)c(Cl)c1	i	1.9	nt	nt
COc1ccc(CNCCC(c2ccc(F)cc2)c2ccc(OC)cc2)cc1 (stereo not given)	i	nt	nt	nt
CNC(=O)c1ncnnc1N(C)C(=O)NCc1ccccc1	i	9.8*	i	i	CHO-K1 Tl ctr=0.9*;KCNQ1 pot spec=-21;KCNQ2 pot confirm=-13;Kir2-1 sel=-40
O=C(Nc1ccc(F)cc1)NC1CCCCCCC1	i	1.1	nt	nt
C=CCN(c1cccc(C(F)(F)F)c1)S(=O)(=O)c1cccc(C(=O)OCC(=O)NC)c1	i	1.6	nt	nt
CCCN(CCC)C(=S)NC(=O)c1ccc(-c2ccccc2)cc1	i	14*	i	340%*	CHO-K1 Tl ctr=26*;KCNQ1 pot spec=3.5*;KCNQ2 pot confirm=38*;Kir2-1 sel=-15;KCNQ2 W236L pot=i
O=C(CC1(c2ccc(Cl)cc2)C2CC3CC(C2)CC1C3)NCCO (stereo not given)	i	5.4*	i	i	CHO-K1 Tl ctr=48*;KCNQ1 pot spec=72*;KCNQ2 pot confirm=14*;Kir2-1 sel=-46;KCNQ2 W236L pot=i
COc1ccc(CN(C(=O)CSc2nnc(-c3ccc(F)cc3)o2)c2ccc(F)cc2)cc1	i	nt	nt	nt
O=C(NNC1=C(C(=O)C(F)(F)F)CCC1)c1cccc(Cl)c1	i	4.8	nt	nt
CC(CCCN(C)C)C(Cc1ccccc1)c1ccccc1 (stereo not given)	i	nt	48%*	i
Cc1ccc(C)c(S(=O)(=O)N2CCCCC2CCNC(=O)C(=O)NCc2ccncc2)c1 (stereo not given)	i	0.49	nt	nt
